Drawing on PubChem BioAssay, this text covers z-score and composite z-score for 13 molecules.

Calls of active or inactive are those of the source. Unless noted, no rule for the calls is given here.

Test [1] in a line: HepG2 liver cancer cell viability effects, profiling panel, resazurin fluorescence, 24 h, PK04 Diversity Set (AID 1172). Also: test concentration not given here. The conditions noted are these: higher = more signal.
A short description of test [2]: basal S. cerevisiae growth modulation, no modifier, primary screen, OD600, strain BY4716, 24 h, basal condition (AID 1173). The following applies: OD600, 24 h, higher = more signal, called active from +8 up or from −8 down.
The nature of test [3]: MM1S myeloma cell viability, profiling panel, resazurin fluorescence, basal, 24 h, PK04 Diversity Set (AID 1174).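 Also: MM1S multiple myeloma cell line; test concentration not given here.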 The following applies: higher = more signal, called active from +8 up or from −8 down. (Resazurin is reduced to fluorescent resorufin, in cell work by metabolically active cells.)
In test [4] the target is Dihydroorotate dehydrogenase (quinone), mitochondrial (Plasmodium falciparum (isolate 3D7)) (UniProt Q08210). The test can be described thus: PfDHODH enzyme inhibitors, primary screen, biochemical, C-terminal His tag, absorbance 600 nm (AID 1175).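 Also: recombinant parasite enzyme with a five histidine tag at its C terminus; test concentration not given here.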 The conditions noted are these: DCIP absorbance 600 nm, higher = more signal, called active from +8 up or from −8 down.
Test [5] is described as follows: P. aeruginosa biofilm formation inhibitors, primary screen, strain PAO1, LB-PBS medium, absorbance 600 nm (AID 1176). Also: test concentration not given here. The following applies: P. aeruginosa PAO1 growth/biofilm, A600, 12 h; higher = more signal.
The nature of test [6]: S. cerevisiae RM11-1a growth modifiers, primary screen, strain RM11-1a, OD600, basal, 24 h (AID 1177).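 Also: cultures grown under basal conditions with no added stressor; test concentration not given here.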 The conditions noted are these: OD600, 24 h, higher = more signal, called active from +8 up or from −8 down.
Test [7] is described as follows: E. coli acrAB mutant growth effects, primary screen, E. coli filamentation inducers, strain DRC39, OD650, 24 h (AID 1178).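 Also: growth measured as culture turbidity by optical density at 650 nm; test concentration not given here.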 The conditions noted are these: higher = more signal, called active from +8 up or from −8 down.
Test [8] is described as follows: E. coli acrAB mutant growth effects, primary screen, E. coli filamentation inducers, strain DRC39, OD650, 48 h (AID 1179).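 Also: screen aims at cell division blockers that make cells filament.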 The following applies: E. coli DRC39 delta-acrAB growth, higher = more signal, called active from +8 up or from −8 down.
The nature of test [9]: RPMI8226 myeloma cell viability, profiling panel, resazurin fluorescence, basal, 24 h, PK04 Diversity Set (AID 1180).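 Also: RPMI8826 multiple myeloma cell line at 5000 cells per well; test concentration not given here.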 The conditions noted are these: higher = more signal.
Test [10] concerns the target E3 ubiquitin-protein ligase XIAP (Homo sapiens) (UniProt P98170). The test can be described thus: XIAP binders, primary screen, biophysical, small-molecule microarray, fluorescence 635 nm (AID 1181).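 Also: score merges 667 nm emission and signal to noise over triplicate slides.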 The following applies: small-molecule microarray binding, higher = more signal.

Dihydroorotate dehydrogenase (quinone), mitochondrial (Plasmodium falciparum (isolate 3D7)), sequence (Q08210 whole entry, looked up): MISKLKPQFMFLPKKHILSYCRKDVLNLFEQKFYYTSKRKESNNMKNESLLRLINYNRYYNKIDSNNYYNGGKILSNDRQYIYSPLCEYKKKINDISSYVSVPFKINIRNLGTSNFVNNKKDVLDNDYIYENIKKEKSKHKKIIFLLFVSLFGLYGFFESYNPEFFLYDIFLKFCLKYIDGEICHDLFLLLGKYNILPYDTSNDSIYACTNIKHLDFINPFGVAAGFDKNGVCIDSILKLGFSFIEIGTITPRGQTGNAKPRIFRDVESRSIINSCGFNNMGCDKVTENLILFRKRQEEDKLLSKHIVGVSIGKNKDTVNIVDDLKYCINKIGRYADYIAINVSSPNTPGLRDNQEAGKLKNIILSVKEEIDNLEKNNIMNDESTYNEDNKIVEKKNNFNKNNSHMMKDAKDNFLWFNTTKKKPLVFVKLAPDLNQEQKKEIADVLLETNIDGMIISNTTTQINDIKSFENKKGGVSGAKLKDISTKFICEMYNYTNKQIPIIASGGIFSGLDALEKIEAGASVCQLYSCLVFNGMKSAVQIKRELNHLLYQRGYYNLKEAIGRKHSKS
E3 ubiquitin-protein ligase XIAP (Homo sapiens), sequence (P98170 whole entry, looked up): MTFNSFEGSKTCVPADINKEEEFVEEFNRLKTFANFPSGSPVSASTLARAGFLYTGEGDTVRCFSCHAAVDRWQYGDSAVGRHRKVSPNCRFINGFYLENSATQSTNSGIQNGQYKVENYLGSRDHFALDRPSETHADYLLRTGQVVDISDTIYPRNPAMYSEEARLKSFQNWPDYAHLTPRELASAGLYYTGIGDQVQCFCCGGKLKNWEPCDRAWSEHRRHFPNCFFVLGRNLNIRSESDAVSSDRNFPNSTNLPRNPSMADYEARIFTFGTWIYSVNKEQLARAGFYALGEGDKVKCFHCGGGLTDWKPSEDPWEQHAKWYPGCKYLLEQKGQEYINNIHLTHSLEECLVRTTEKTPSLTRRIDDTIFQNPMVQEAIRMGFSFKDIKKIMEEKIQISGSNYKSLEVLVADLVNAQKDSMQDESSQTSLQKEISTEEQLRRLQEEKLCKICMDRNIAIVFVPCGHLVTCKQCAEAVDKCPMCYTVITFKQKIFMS

For the molecule `CC(C)CON=C1C[C@@H](O)[C@@H](O)[C@@H]2[C@@H]3C(=O)N(Cc4ccc5c(c4)OCO5)C(=O)[C@@H]3CC[C@@H]12`, the z-score in test [1] is 0.344; in test [2], 0.793 (inactive); in [3] it was 0.61 (inactive); in [5] it was -0.249 (inactive); in test [6], 0.64 (inactive); in test [7], 0.146 (inactive). The z-score is -0.563 (inactive) in [8] and -0.0253 in test [9]. Moreover, the composite z-score in test [4] is 0.0312 (inactive); in test [10], -0.102.

With `COC(=O)[C@H](Cc1ccccc1)NC(=O)[C@@H](C)CO`, the z-score is -0.427 in [1]; -0.462 (inactive) in test [2]; -0.0481 (inactive) in test [3]; 0.733 (inactive) in [5]; 0.0469 (inactive) in [6]; -1.48 (inactive) in [7]. Further, the z-score in test [8] was -0.84 (inactive); in test [9], -0.376. In addition, the composite z-score in [4] was -2.16 (inactive); in [10], 0.0154.

For `C[C@H]1CC[C@H]2C(=O)N[C@H](Cc3ccccc3)C(=O)N2[C@@H]1c1ccccc1`, the z-score in test [1] was -0.69; in test [2], -0.512 (inactive); in test [3], -0.322 (inactive); in [5], -0.327 (inactive); in [6], 0.0033 (inactive); in [7], 0.718 (inactive). Further, the z-score in [8] is 0.295 (inactive); in test [9], -0.142. Moreover, the figures for the composite z-score in test [4] and in test [10] were 0.868 (inactive) and -0.24, respectively.

`C#CCCCON=C1C[C@@H](O)[C@@H](O)[C@@H]2[C@@H]3C(=O)N(C[C@@H]4CCCO4)C(=O)[C@@H]3CC[C@H]12`: the z-score was -0.344 in test [1]; 0.767 (inactive) in [2]; -0.448 (inactive) in test [3]; 0.0001 (inactive) in [5]; 0.364 (inactive) in test [6]; -0.145 (inactive) in [7]. For the same molecule, the figures for the z-score in [8] and in test [9] were 0.212 (inactive) and -0.179, respectively. Also, the composite z-score in test [4] is 0.347 (inactive); in test [10], -0.122.

With `Cc1ccc2[nH]c3nc(CCCn4ccnc4-c4ccccc4)nnc3c2c1`, the z-score in test [1] was -0.256; in [2] it was -0.104 (inactive); in [3] it was -1.15 (inactive); in test [5], 0.0737 (inactive); in test [6], -0.212 (inactive); in [7], 0.164 (inactive). The z-score is 0.183 (inactive) in [8] and -0.976 in test [9]. For the same molecule, the composite z-score in test [4] was 0.411 (inactive); in test [10], -0.119.

Consider `CON=C[C@@H](OC)[C@H](C)C=CCC(=O)OC`, for which the z-score in test [1] was 0.0392; in [2] it was -0.117 (inactive); in test [3], 0.293 (inactive); in [5], 0.0738 (inactive); in test [6], -0.557 (inactive); in test [7], -0.311 (inactive). Also, the z-score was -2.25 (inactive) in test [8] and -0.274 in [9]. In addition, the values for the composite z-score in test [4] and in [10] were -0.241 (inactive) and -0.162, respectively.

Take `O=C1C=C[C@@H](O)[C@@H]2[C@@H]3C(=O)N(C4CCCCC4)C(=O)[C@@H]3CC[C@@H]12`: the z-score was -0.295 in [1]; -1.28 (inactive) in test [2]; -1.45 (inactive) in [3]; -0.601 (inactive) in [5]; 0.246 (inactive) in test [6]; -0.292 (inactive) in [7]. The z-score is -0.191 (inactive) in test [8] and -1.31 in [9]. Also, the composite z-score is -0.168 (inactive) in [4] and -0.269 in test [10].

With `CON(C)C(=O)c1nnc2c(n1)[nH]c1ccccc12`, the z-score in [1] is -0.244; in test [2], 0.304 (inactive); in test [3], 0.322 (inactive); in [5] it was 0.131 (inactive); in test [6] it was -0.915 (inactive); in test [7], 0.593 (inactive). In addition, the results for the z-score in test [8] and in test [9] were 0.572 (inactive) and 0.492, respectively. In addition, the composite z-score in test [4] is -0.306 (inactive); in [10], 0.273.

Regarding `O=C1C=C[C@@H](O)[C@@H]2[C@@H]3C(=O)N(Cc4ccc5c(c4)OCO5)C(=O)[C@@H]3CC[C@@H]12`, the z-score was -0.557 in test [1]; 0.516 (inactive) in [2]; 0.966 (inactive) in test [3]; 0.0122 (inactive) in test [5]; -0.129 (inactive) in test [6]; 0.207 (inactive) in test [7]. In addition, the figures for the z-score in test [8] and in test [9] were -0.173 (inactive) and 0.422, respectively. Further, the composite z-score was 0.0627 (inactive) in [4] and -0.0233 in test [10].

On to `CCOC(=O)[C@H](Cc1ccccc1)NC(=O)CCC1CC(OC(=O)NCc2cccc3ccccc23)CC2(CCCC(COC(=O)NCCc3ccccc3OC)O2)O1` (stereo not given in full), for which the z-score in test [1] was 0.942; in test [2], -1.14 (inactive); in test [3], 0.179 (inactive); in test [5], 0.86 (inactive); in [6], 0.166 (inactive); in test [7], 0.122 (inactive). Further, the figures for the z-score in test [8] and in test [9] were 0.0971 (inactive) and 0.0498, respectively. Further, the composite z-score in [4] was -0.561 (inactive); in [10], -0.194.

In the case of `COC(=O)[C@@H]1CC[C@H](C)[C@@H](c2ccc(C)cc2)N1C(=O)c1ccc(C=NOC[C@H]2O[C@H](c3ccccc3)C=C[C@@H]2Oc2ccc(OC)cc2)cc1`, the z-score in test [1] is 0.158; in test [2] it was 0.856 (inactive); in [3] it was -0.0983 (inactive); in test [5] it was 0.0282 (inactive); in test [6], 0.386 (inactive); in test [7] it was -0.469 (inactive). Also, the figures for the z-score in [8] and in test [9] were -0.499 (inactive) and 0.539, respectively. The composite z-score is 0.13 (inactive) in test [4] and -0.0773 in test [10].

As to `CON=C(C)CCC(=O)OC[C@H]1O[C@H](C#Cc2ccccc2)C=C[C@@H]1Oc1ccc(C)cc1`, the z-score in test [1] is -0.118; in test [2], -0.944 (inactive); in test [3], -0.642 (inactive); in [5], 0.298 (inactive); in [6], 0.888 (inactive); in test [7], 0.556 (inactive). Besides, the z-score is -1.88 (inactive) in test [8] and -0.549 in [9]. Moreover, the composite z-score in [4] was 0.444 (inactive); in test [10] it was 0.289.

As to `Cc1ccc(S(=O)(=O)N[C@@H]2COC(=O)CC=C[C@@H](C)[C@H](NS(=O)(=O)c3ccc(C)cc3)COC(=O)[C@H](C)NC(=O)CC=C[C@H]2C)cc1`, the z-score was -0.286 in test [1]; -0.547 (inactive) in test [2]; 0.341 (inactive) in test [3]; -0.143 (inactive) in test [5]; -0.188 (inactive) in test [6]; 0.983 (inactive) in test [7]. Further, the z-score in test [8] is 0.0462 (inactive); in test [9] it was -0.24. The composite z-score in test [4] is 0.576 (inactive); in [10], -0.227.
